Laboratory results: PubChem BioAssay (EPA / NIEHS)
Several values for one entry are separate records, joined by “and”; a condition that tells them apart may be missing. Identical values can stand only once. Results filed as inconclusive are left out. A structure can be active in one record and inactive in another. Activity calls are given as the source filed them. The calls were made as follows, unless noted: active = hit-call score of the fitted dose curve at least 0.9, where 1 is the maximum; inconclusive = response in the unintended direction; inactive = score below 0.9.

Legend:
[1] = target: Estrogen receptor beta (Homo sapiens) (UniProt Q92731); test: OT_ER_ERbERb_1440: Odyssey Thera (OT) 24-hour HEK293T Protein-Complementation Assay for Estrogen Receptor-beta/-beta Homodimer (AID 2283380);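 also: fluorescence gain from ER beta LBD homodimer complementation read by laser scanning cytometry; scored as signal increase over DMSO baseline for both agonists and antagonists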
Method in brief: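 HEK293T cells stably expressing human ER-beta LBD (aa 310-547) PCA homodimer pair, dosed 24 h; formaldehyde-fixed, Draq5-stained. Readout: increase in nuclear (agonist) or nuclear plus cytoplasmic (antagonist) fluorescence intensity versus DMSO, gain-of-signal fitting.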

[2] = target: Bile acid receptor (Homo sapiens) (UniProt Q96RI1); test: OT_FXR_FXRSRC1_0480: Odyssey Thera (OT) 8-hour HEK293T Protein-Complementation Assay for Farnesoid X receptor/SRC-1 Co-activator (AID 2283383)
Method in brief: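 HEK293T cells expressing FXR and SRC-1 fused to reporter fragments were dosed with compound for 8 h; fluorescence from the reconstituted reporter marked co-activator recruitment. Gain of signal was fitted against the DMSO baseline.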

[3] = target: Peroxisome proliferator-activated receptor gamma (Homo sapiens) (UniProt P37231); test: OT_PPARg_PPARgSRC1_0480: Odyssey Thera (OT) 8-hour Protein-Complementation Assay for Peroxisome Proliferator-activated Receptor Gamma / SRC-1 Co-activator (AID 2283387);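 also: nuclear to cytoplasmic split Venus YFP fluorescence ratio reporting PPARg SRC-1 interaction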
Method in brief: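 Read-out: 488 nm N/C fluorescence ratio from complemented Venus YFP fragments, ≥350 cells per image, gain-of-signal fitted against DMSO baseline. Fusions of PPARg/SRC-1 with IFP1/IFP2 expressed transiently in HEK293T; compounds applied 8 h.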

[4] = target: Peroxisome proliferator-activated receptor gamma (Homo sapiens) (UniProt P37231); test: OT_PPARg_PPARgSRC1_1440: Odyssey Thera (OT) 24-hour Protein-Complementation Assay for Peroxisome Proliferator-activated Receptor Gamma/ SRC-1 Co-activator (AID 2283388);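 also: nuclear to cytoplasmic ratio of reconstituted Venus YFP fluorescence in fixed imaged cells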
Method in brief: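 Readout: nuclear-to-cytoplasmic 488 nm fluorescence ratio, ≥350 cells per image, 8 images per well, after 24 h compound exposure of HEK293T expressing PPARg/SRC-1 split-YFP fusions. Activity fitted in positive direction against DMSO.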

[5] = CEETOX_H295R_11DCORT: CeeTox H295R High-throughput Steroidogenesis Assay for 11-Deoxycortisol (11DCORT) (AID 2283432; active = hit-call score of the fitted dose curve at least 0.9, where 1 is the maximum; inactive = score below 0.9;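 as to AC50: 11-deoxycortisol secreted into the medium measured by LC-MS/MS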); details: actives raise or lower the signal
Method in brief: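 H295R cells; 10 uM forskolin prestim 48 h; compound in 0.1% DMSO 48 h; media extracted with MTBE; 11-deoxycortisol by LC-MS/MS, 7-point standard curve; gain/loss vs DMSO baseline; viability by MTT in same wells.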

[6] = CEETOX_H295R_OHPREG: CeeTox H295R High-throughput Steroidogenesis Assay for OH-Pregnenolone (OHPREG) (AID 2283434; active = hit-call score of the fitted dose curve at least 0.9, where 1 is the maximum; inactive = score below 0.9); details: actives raise or lower the signal
Method in brief: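 Human adrenal H295R cells were prestimulated 48 h with 10 uM forskolin, then exposed 48 h to chemical in 0.1% DMSO. Medium 17alpha-hydroxypregnenolone was quantified by HPLC-MS/MS after MTBE extraction; bidirectional fitting versus DMSO baseline.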

[7] = CEETOX_H295R_OHPROG: CeeTox H295R High-throughput Steroidogenesis Assay for OH-Progesterone (OHPROG) (AID 2283435; active = hit-call score of the fitted dose curve at least 0.9, where 1 is the maximum; inactive = score below 0.9); details: actives raise or lower the signal
Method in brief: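 H295R human adrenal cells were prestimulated 48 h with 10 uM forskolin, then exposed 48 h to test chemical (0.1% DMSO final). 17alpha-hydroxyprogesterone in medium was measured by HPLC-MS/MS after MTBE extraction; bidirectional fitting vs DMSO.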

[8] = CEETOX_H295R_CORTISOL: CeeTox H295R High-throughput Steroidogenesis Assay for Cortisol (AID 2283438; active = hit-call score of the fitted dose curve at least 0.9, where 1 is the maximum; inactive = score below 0.9;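 also: cortisol secreted into medium quantified by LC-MS/MS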); details: actives raise or lower the signal
Method in brief: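 H295R human adrenal cells were prestimulated 48 h with 10 uM forskolin, then exposed 48 h to test chemical (0.1% DMSO final). Medium cortisol was quantified by HPLC-MS/MS after MTBE extraction; bidirectional fitting relative to DMSO baseline.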

[9] = CEETOX_H295R_DOC: CeeTox H295R High-throughput Steroidogenesis Assay for DOC (AID 2283439; active = hit-call score of the fitted dose curve at least 0.9, where 1 is the maximum; inactive = score below 0.9); details: actives raise or lower the signal
Method in brief: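 H295R adrenal cells prestimulated 48 h with 10 uM forskolin, then exposed 48 h to test chemical (0.1% DMSO final). Medium 11-deoxycorticosterone extracted with MTBE, quantified by HPLC-MS/MS; bidirectional fit versus DMSO baseline; MTT viability in same wells.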

[10] = target: Retinoic acid receptor RXR-alpha (Homo sapiens) (UniProt P19793); test: OT_NURR1_NURR1RXRa_1440: Odyssey Thera (OT) 24-hour HEK293T Protein Complementation Assay for Nurr1/retinoid X receptor (RXR) (AID 2283386)
Method in brief: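 HEK293T cells were dosed with compound and read 24 h later by fluorescence intensity in a protein-fragment complementation format, where Nurr1–RXRα interaction reconstitutes a split reporter. Activity was fitted as gain of signal relative to DMSO baseline.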

[11] = target: Estrogen receptor (Homo sapiens) (UniProt P03372); test: OT_ERa_GFPERaERE_0480: Odyssey Thera (OT) 8-hour HeLa Transcription Induction Assay for Estrogen Receptor (AID 2283381; active = hit-call score of the fitted dose curve at least 0.9, where 1 is the maximum; inactive = score below 0.9)
Method in brief: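 HeLa cells dosed with compound and imaged by fluorescence microscopy at 8 h; GFP induction from an ERE reporter quantified by high-content image analysis and fitted as gain of signal against DMSO baseline.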

[12] = target: Estrogen receptor (Homo sapiens) (UniProt P03372); test: OT_ERa_GFPERaERE_0120: Odyssey Thera (OT) 2-hour HeLa Transcription Induction Assay for Estrogen Receptor (AID 2283382)
Method in brief: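 HeLa cells were dosed with test chemical and read 2 hours later for GFP-ERα/ERE-linked fluorescent protein induction by fluorescence microscopy. Gain-of-signal was fitted relative to DMSO baseline, quantified by high content image analysis.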

[13] = target: Bile acid receptor (Homo sapiens) (UniProt Q96RI1); test: OT_FXR_FXRSRC1_1440: Odyssey Thera (OT) 24-hour HEK293T Protein-Complementation Assay for Farnesoid X receptor/SRC-1 Co-activator (AID 2283384)
Method in brief: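 HEK293T cells were dosed with compound and read 24 h later by fluorescence intensity from protein-fragment complementation reporting FXR/SRC-1 co-activator interaction. Gain of signal was fitted relative to DMSO negative control as baseline.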

[14] = target: Retinoic acid receptor RXR-alpha (Homo sapiens) (UniProt P19793); test: OT_NURR1_NURR1RXRa_0480: Odyssey Thera (OT) 8-hour HEK293T Protein Complementation Assay for Nurr1/retinoid X receptor (RXR) (AID 2283385)
Method in brief: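 HEK293T cells expressing Nurr1 and RXRα fused to reporter fragments were dosed with compound for 8 hours. Complex formation was read as fluorescence intensity and analysed as gain of signal against DMSO as baseline.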

Chain of Bile acid receptor (Homo sapiens) (Q96RI1 whole entry, looked up, the tested form may be a part): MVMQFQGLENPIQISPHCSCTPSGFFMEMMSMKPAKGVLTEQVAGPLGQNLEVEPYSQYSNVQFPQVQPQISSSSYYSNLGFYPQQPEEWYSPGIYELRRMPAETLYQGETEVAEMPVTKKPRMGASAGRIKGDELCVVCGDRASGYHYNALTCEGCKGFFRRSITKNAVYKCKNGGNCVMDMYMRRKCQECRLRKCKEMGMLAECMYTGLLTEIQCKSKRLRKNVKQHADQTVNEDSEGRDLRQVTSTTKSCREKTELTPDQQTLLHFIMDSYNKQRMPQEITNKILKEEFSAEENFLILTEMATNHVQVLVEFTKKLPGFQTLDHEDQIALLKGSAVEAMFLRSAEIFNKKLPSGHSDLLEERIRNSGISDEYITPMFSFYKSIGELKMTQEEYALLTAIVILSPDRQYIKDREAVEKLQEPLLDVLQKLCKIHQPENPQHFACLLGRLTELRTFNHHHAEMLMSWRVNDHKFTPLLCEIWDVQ
Chain of Peroxisome proliferator-activated receptor gamma (Homo sapiens) (P37231 whole entry, looked up, the tested form may be a part): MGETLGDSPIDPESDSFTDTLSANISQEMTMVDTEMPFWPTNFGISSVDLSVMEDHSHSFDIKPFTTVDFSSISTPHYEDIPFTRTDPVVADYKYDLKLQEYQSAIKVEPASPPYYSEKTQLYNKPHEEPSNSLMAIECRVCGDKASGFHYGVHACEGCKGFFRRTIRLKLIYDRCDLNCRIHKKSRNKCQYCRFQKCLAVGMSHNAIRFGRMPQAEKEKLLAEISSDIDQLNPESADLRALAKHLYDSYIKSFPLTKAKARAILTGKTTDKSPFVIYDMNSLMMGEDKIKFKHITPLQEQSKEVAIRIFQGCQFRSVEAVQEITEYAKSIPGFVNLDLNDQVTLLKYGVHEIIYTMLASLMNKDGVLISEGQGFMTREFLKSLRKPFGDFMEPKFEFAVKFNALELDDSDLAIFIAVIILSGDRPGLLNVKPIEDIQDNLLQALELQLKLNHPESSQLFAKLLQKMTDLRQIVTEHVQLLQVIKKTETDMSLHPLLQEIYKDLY
Chain of Retinoic acid receptor RXR-alpha (Homo sapiens) (P19793 whole entry, looked up, the tested form may be a part): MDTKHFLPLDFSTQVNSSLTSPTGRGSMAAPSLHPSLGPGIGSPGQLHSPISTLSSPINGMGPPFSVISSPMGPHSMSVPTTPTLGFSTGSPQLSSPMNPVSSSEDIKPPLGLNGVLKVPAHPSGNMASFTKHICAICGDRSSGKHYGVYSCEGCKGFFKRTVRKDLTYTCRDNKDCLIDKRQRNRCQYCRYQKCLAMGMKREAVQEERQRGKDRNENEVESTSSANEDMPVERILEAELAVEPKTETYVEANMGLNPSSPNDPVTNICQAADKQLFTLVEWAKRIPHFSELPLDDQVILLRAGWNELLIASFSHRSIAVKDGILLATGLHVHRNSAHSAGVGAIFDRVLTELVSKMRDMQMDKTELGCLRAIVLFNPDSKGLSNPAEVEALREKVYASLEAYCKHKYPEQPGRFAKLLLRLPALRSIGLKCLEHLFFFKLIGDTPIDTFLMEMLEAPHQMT
Chain of Estrogen receptor beta (Homo sapiens) (Q92731 whole entry, looked up, the tested form may be a part): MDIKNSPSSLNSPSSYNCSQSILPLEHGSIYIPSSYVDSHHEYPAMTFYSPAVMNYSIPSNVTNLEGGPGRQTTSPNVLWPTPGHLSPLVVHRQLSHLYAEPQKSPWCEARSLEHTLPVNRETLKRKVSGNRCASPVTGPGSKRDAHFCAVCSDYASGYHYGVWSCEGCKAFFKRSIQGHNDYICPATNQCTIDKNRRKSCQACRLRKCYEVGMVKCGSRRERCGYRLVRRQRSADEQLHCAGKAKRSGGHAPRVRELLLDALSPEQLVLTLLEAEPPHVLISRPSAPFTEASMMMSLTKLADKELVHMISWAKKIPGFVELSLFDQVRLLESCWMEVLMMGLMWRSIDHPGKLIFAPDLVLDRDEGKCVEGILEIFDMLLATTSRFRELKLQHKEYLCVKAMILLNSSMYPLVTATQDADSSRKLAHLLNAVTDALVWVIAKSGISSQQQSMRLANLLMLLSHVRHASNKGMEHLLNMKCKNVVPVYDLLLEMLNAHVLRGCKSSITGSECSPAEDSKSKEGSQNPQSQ
Chain of Estrogen receptor (Homo sapiens) (P03372 whole entry, looked up): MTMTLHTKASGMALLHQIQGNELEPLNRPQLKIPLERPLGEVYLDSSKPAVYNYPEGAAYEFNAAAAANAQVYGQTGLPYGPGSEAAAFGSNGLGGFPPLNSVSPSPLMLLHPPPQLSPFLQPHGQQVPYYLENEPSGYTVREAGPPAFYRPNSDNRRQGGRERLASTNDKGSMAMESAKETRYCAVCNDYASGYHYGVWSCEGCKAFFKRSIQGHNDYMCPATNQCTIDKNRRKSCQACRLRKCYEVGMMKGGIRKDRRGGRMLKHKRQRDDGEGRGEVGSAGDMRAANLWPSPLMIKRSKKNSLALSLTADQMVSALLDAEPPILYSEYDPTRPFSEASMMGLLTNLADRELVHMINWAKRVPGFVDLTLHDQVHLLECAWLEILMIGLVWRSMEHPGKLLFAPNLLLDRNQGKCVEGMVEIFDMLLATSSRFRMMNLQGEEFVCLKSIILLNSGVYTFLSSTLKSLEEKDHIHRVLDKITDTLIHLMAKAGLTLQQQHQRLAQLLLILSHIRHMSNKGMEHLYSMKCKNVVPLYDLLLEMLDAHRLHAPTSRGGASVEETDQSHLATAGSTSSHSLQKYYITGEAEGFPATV

FC(F)C(F)(F)OCC(Cn1cncn1)c1ccc(Cl)cc1Cl (stereo not drawn)
outcome [1]: inactive | outcome [2]: inactive | outcome [3]: inactive | outcome [4]: inactive | outcome [5]: inactive | outcome [6]: inactive | outcome [7]: inactive | outcome [8]: inactive | outcome [9]: inactive

CN(C)NC(=O)CCC(=O)O
AC50 [1]: 16.8 µM (active) | outcome [10]: inactive | outcome [4]: inactive | outcome [6]: inactive | outcome [7]: inactive

N#CSCSC#N
outcome [1]: inactive | AC50 [2]: 11.4 µM (active) | outcome [4]: inactive

CN(C)C(=O)Nc1cccc(C(F)(F)F)c1
outcome [1]: inactive | outcome [10]: inactive | outcome [4]: inactive | outcome [6]: inactive | AC50 [7]: 52.6 µM (active)

O=[N+]([O-])c1cc(C(F)(F)F)c(Cl)c([N+](=O)[O-])c1Nc1ncc(C(F)(F)F)cc1Cl
AC50 [11]: 17.9 µM (active) | AC50 [12]: 77.7 µM (active) | AC50 [10]: 0.641 µM (active) | outcome [3]: inactive | outcome [4]: inactive

Nc1nc(N)nc(NC2CC2)n1
outcome [1]: inactive | outcome [13]: inactive | outcome [10]: inactive | outcome [5]: inactive | outcome [6]: inactive | outcome [7]: inactive | outcome [8]: inactive | outcome [9]: inactive

CCOP(=S)(Oc1cnc(C(C)(C)C)nc1)OC(C)C (stereo not drawn)
AC50 [10]: 78.8 µM (active) | outcome [10]: inactive | outcome [4]: inactive

CON=C(C(=O)OC)c1ccccc1CON=C(C)c1cccc(C(F)(F)F)c1
outcome [10]: inactive | outcome [4]: inactive

CCOP(=S)(OCC)OC(Cl)C(Cl)(Cl)Cl (stereo not drawn)
outcome [1]: inactive | outcome [10]: inactive | outcome [4]: inactive

CN1COCN(Cc2cnc(Cl)s2)C1=N[N+](=O)[O-]
outcome [13]: inactive | outcome [10]: inactive | outcome [4]: inactive

CCc1cnc(C2=NC(C)(C(C)C)C(=O)N2)c(C(=O)O)c1 (stereo not drawn)
outcome [10]: inactive | outcome [4]: inactive

CCOP(=S)(OCC)SCCSCC
outcome [1]: inactive | outcome [3]: inactive | outcome [4]: inactive

C=C(C)[C@H]1Cc2c(ccc3c2O[C@@H]2COc4cc(OC)c(OC)cc4[C@@H]2C3=O)O1
AC50 [2]: 12.7 µM (active) | AC50 [13]: 9.92 µM (active) | AC50 [14]: 16 µM (active) and 12.6 µM (active) | AC50 [10]: 22.2 µM (active) | outcome [10]: inactive | outcome [4]: inactive

COP(=O)(OC)C(O)C(Cl)(Cl)Cl (stereo not drawn)
outcome [2]: inactive | AC50 [13]: 25.1 µM (active) | outcome [10]: inactive | outcome [4]: inactive

O=C(O)c1cc(Oc2ccc(C(F)(F)F)cc2Cl)ccc1[N+](=O)[O-]
outcome [1]: inactive | outcome [4]: inactive | outcome [5]: inactive | outcome [6]: inactive | outcome [7]: inactive | outcome [8]: inactive | outcome [9]: inactive

S=C1NCCN1
outcome [10]: inactive | outcome [3]: inactive | outcome [4]: inactive

CCOP(=S)(OCC)Oc1ccc2c(C)c(Cl)c(=O)oc2c1
outcome [1]: inactive | outcome [10]: inactive | outcome [4]: inactive | AC50 [5]: 5 µM (active) | outcome [6]: inactive | AC50 [7]: 1.67 µM (active) | outcome [8]: inactive | AC50 [9]: 1.23 µM (active)

CCOP(=S)(OCC)Oc1cc(C)nc(C(C)C)n1
outcome [4]: inactive | AC50 [5]: 50 µM (active) | outcome [6]: inactive | AC50 [7]: 6.6 µM (active) | AC50 [8]: 50 µM (active) | outcome [9]: inactive

CCC(=NOC/C=C/Cl)C1=C(O)CC(C2CCOCC2)CC1=O (stereo not drawn)
outcome [1]: inactive | outcome [14]: inactive | outcome [10]: inactive | outcome [4]: inactive

C#CC(C)(C)NC(=O)c1cc(Cl)cc(Cl)c1
AC50 [5]: 19.1 µM (active) | AC50 [6]: 13.4 µM (active) | AC50 [7]: 23.7 µM (active) | outcome [8]: inactive | AC50 [9]: 7.45 µM (active)

CC(C1CC1)C(O)(Cn1cncn1)c1ccc(Cl)cc1 (stereo not drawn)
AC50 [1]: 31.1 µM (active) | outcome [14]: inactive | outcome [3]: inactive | outcome [4]: inactive | AC50 [6]: 4.38 µM (active) | AC50 [7]: 3.21 µM (active)

CNC(=O)ON=C(C)SC
outcome [1]: inactive | outcome [10]: inactive | outcome [3]: inactive | outcome [4]: inactive | outcome [5]: inactive | outcome [6]: inactive | outcome [7]: inactive | outcome [8]: inactive | outcome [9]: inactive

COP(=O)(NC(C)=O)SC (stereo not drawn)
outcome [1]: inactive | outcome [14]: inactive | outcome [10]: inactive | outcome [3]: inactive | outcome [4]: inactive | outcome [5]: inactive | outcome [7]: inactive | outcome [8]: inactive | outcome [9]: inactive
